Measurements published in the supplement of paper PMC11732987, “Enantioselective OTUD7B fragment discovery through chemoproteomics screening and high-throughput optimisation” (Communications Chemistry, 2025).

Key:
Experiment in all cases: log2 ratio of Biotin-Ahx-Ub-VS probe labelling (fragment/DMSO); higher = less target engagement (more negative = stronger competition), active = hit call of the paper (q ≤ 0.05, log2 ratio ≤ -1)
Conditions in all cases: compound concentration: 200 uM; treatment time: 3 h
OTUD6B = target: T1, OTUD6B (UniProt Q8N6M0)
T1 sequence (whole entry): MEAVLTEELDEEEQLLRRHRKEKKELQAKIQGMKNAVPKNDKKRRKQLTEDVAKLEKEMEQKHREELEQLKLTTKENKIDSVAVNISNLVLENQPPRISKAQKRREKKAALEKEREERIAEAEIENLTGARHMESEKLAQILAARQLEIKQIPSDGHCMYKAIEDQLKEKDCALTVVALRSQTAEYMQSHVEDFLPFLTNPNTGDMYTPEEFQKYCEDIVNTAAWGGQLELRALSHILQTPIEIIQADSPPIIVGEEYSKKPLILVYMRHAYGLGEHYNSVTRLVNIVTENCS
Procedure, shortened: (§1)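 HEK293T lysate, 495 µg per sample in Tris/CHAPS/IGEPAL buffer with protease inhibitors, was treated in triplicate with fragment at 200 µM or vehicle for 3 h and then with Biotin-Ahx-Ub-VS at 0.5 µM final for 1 h. Labelled DUBs were NeutrAvidin-enriched, digested with LysC and trypsin, and run by diaPASEF LC-MS/MS. Spectronaut label-free quantities were global-median-normalised, and values are average log2 fragment/vehicle ratios by unpaired t-test on proteins with ≥2 unique peptides.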

OTUD7B = target: T2, OTUD7B (UniProt Q6GQQ9)
T2 sequence (whole entry): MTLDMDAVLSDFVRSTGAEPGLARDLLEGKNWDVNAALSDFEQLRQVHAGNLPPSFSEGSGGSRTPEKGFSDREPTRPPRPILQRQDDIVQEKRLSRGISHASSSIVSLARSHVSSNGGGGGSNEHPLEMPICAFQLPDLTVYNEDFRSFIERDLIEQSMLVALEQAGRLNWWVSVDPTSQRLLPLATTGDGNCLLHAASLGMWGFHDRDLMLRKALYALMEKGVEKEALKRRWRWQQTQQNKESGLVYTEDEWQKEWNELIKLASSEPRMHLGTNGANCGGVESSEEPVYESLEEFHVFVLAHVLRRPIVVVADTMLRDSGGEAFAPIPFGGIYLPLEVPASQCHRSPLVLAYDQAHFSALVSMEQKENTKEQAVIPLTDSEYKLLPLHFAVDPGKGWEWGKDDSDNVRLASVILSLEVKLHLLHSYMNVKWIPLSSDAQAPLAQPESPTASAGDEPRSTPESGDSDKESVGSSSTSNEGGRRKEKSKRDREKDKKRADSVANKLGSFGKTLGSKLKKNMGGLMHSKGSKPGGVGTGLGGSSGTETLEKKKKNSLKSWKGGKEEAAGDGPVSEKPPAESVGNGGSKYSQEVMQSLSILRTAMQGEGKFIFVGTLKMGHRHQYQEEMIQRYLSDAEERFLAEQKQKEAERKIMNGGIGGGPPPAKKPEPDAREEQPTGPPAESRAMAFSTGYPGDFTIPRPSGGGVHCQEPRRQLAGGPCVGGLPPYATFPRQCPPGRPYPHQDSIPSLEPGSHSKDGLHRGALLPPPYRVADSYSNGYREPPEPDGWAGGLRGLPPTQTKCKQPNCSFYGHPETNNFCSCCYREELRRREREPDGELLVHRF
Procedure, shortened: as §1

PRPF8 = PRPF8 (UniProt Q6P2Q9)
Procedure, shortened: as §1

PSMD7 = target: T3, PSMD7 (UniProt P51665)
T3 sequence (whole entry): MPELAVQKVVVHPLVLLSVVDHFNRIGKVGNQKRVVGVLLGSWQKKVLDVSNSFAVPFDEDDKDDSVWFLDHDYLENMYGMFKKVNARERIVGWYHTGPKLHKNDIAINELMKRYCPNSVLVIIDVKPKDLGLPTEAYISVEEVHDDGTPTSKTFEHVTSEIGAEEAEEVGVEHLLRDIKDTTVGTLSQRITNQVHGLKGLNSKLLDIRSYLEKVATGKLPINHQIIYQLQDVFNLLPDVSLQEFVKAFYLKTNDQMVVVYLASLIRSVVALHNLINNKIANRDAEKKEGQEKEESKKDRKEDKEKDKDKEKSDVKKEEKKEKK
Procedure, shortened: as §1

UCHL1 = UCHL1 (UniProt P09936)
UCHL1, sequence (P09936 whole entry, looked up): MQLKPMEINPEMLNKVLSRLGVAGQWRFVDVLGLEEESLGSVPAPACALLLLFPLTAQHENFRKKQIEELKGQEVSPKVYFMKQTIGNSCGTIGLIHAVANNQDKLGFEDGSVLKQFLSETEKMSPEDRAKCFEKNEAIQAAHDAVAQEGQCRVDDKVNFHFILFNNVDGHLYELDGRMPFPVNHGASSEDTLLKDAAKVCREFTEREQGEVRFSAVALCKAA
Procedure, shortened: as §1

UCHL3 = target: T4, UCHL3 (UniProt P15374)
T4 sequence (whole entry): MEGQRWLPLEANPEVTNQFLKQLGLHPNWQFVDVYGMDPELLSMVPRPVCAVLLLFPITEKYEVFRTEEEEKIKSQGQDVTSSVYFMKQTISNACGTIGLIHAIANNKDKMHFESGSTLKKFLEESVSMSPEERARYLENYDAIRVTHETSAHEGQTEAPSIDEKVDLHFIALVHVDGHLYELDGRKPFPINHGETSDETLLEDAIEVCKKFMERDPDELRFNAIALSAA
Procedure, shortened: as §1

UCHL5 = target: T5, UCHL5 (UniProt Q9Y5K5)
T5 sequence (whole entry): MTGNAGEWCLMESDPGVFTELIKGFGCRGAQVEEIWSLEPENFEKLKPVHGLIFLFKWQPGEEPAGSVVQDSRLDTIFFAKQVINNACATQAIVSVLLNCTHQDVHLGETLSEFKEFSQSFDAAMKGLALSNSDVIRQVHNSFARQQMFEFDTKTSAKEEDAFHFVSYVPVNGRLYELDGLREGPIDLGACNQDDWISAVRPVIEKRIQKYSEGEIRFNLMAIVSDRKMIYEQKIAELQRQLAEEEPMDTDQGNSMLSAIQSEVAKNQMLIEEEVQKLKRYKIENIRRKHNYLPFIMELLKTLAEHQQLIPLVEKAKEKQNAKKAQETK
Procedure, shortened: as §1

USP10 = USP10 (UniProt Q14694)
USP10, sequence (Q14694 whole entry): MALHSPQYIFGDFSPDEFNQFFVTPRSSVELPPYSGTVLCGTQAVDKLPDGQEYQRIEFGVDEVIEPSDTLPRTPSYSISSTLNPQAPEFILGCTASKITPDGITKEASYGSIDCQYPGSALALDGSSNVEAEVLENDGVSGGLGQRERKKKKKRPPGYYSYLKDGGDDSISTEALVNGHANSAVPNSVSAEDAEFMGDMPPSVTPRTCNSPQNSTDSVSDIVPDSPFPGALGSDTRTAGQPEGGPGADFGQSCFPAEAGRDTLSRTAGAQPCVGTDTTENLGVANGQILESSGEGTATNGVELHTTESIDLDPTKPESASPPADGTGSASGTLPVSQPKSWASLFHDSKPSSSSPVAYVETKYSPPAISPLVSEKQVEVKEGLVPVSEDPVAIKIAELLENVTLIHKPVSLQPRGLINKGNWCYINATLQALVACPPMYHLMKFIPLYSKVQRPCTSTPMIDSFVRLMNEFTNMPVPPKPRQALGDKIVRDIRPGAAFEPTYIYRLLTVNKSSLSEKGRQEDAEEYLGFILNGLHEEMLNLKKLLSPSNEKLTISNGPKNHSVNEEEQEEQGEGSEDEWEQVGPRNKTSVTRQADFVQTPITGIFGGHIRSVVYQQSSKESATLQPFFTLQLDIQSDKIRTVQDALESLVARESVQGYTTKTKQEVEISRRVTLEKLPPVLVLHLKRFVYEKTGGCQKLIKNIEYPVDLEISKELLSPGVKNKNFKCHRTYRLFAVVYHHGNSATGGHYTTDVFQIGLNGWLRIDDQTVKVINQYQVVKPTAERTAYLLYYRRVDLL
Procedure, shortened: as §1

USP15 = target: T6, USP15 (UniProt Q9Y4E8)
T6 sequence (whole entry): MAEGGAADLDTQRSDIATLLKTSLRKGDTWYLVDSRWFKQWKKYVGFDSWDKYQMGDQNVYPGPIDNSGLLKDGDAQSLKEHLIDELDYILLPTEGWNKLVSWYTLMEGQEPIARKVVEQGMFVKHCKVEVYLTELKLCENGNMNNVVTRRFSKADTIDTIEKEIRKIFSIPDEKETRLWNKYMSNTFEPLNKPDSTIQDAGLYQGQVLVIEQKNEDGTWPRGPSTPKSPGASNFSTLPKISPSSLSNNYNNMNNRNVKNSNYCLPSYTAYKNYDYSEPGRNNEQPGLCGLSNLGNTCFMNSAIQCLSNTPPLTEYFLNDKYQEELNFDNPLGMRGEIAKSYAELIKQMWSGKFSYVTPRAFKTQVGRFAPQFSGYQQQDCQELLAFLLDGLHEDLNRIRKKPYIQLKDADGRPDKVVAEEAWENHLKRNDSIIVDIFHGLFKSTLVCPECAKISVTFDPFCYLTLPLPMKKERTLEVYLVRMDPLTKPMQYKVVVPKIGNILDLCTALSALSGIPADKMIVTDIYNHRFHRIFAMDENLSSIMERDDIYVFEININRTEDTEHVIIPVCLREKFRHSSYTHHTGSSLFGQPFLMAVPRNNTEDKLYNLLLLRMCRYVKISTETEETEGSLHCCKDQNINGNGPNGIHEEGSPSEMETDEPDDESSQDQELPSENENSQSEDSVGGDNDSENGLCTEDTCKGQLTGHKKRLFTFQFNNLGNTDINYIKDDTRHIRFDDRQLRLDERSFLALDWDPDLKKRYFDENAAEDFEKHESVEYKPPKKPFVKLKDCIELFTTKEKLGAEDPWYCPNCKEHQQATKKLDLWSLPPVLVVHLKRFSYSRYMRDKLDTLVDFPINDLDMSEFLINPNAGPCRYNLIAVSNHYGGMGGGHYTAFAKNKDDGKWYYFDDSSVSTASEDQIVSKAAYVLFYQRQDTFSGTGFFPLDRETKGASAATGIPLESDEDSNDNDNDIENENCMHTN
Procedure, shortened: as §1

USP16 = USP16 (UniProt Q9Y5T5)
USP16, sequence (Q9Y5T5 whole entry, looked up): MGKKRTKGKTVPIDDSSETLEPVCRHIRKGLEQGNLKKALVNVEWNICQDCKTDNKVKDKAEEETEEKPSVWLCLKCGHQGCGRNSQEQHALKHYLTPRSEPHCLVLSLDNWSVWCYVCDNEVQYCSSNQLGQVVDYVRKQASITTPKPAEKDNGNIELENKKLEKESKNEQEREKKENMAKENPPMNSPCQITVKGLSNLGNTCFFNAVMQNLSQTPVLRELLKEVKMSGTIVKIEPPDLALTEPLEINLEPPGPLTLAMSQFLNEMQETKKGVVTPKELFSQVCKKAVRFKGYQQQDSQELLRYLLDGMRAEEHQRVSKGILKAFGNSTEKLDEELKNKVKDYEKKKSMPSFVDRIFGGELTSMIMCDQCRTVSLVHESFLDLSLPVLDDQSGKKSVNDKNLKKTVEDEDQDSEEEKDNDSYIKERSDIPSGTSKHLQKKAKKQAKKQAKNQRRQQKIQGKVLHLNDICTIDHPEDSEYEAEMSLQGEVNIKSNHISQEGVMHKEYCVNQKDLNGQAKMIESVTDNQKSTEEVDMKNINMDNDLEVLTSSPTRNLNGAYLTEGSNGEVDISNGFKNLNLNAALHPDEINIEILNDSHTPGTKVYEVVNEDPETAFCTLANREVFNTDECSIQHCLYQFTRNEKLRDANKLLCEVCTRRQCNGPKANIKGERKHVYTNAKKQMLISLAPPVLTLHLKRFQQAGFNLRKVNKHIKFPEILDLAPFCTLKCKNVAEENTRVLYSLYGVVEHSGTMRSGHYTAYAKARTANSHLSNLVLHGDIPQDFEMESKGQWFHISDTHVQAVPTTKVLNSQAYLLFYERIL
Procedure, shortened: as §1

Measured: log2 ratio of Biotin-Ahx-Ub-VS probe labelling

O=C(CCl)Nc1ccccc1C(F)(F)F
inactive: OTUD6B -0.447 | OTUD7B -0.668 | PRPF8 0.155 | PSMD7 -0.0779 | UCHL1 -0.977 | UCHL3 0.2 | UCHL5 -0.341 | USP10 -0.0659 | USP15 -0.122 | USP16 -0.0895
